Six1-Eya2 inh: blocks human Six1 binding to Eya2 | Q15475+O00167 | AlphaScreen GST-Six1/His-Eya2 binding, biochemical; active compounds read low | activity change, % (test concentration not listed) | actives 0.56% (n = 360,000) | AID 651725; in the data active = activity change below about -65%; inconclusive = mostly about -30% to -63%
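GST-Six1 + His-Eya2 (5X stock: 250/500 nM); Tris pH 8.0, 300 mM NaCl, 0.05% BSA, 0.02% Tween 20; GSH donor/Ni acceptor beads; 1 h 37 °C dark; AlphaScreen readout.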
IL-1B inflam inh: blocks inflammasome-driven IL-1 beta release | THP-1 LPS/ATP IL-1B secretion, AlphaLISA, 16 h; active compounds read low | activity change, % at 57.5 µM | actives 4.7% (n = 360,000); in the data active = activity change below about -50%; inconclusive = mostly about -30% to -49%
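Secreted IL-1B measured by AlphaLISA bead assay after 16 h compound exposure of THP-1 cells; compounds (final up to 57.5 uM) added 1 h before LPS (250 ng/mL) and ATP (1.25 mM) stimulation; lower signal means less secretion.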
DT40 TDP1 CPT: growth inhibition of DT40 Tdp1-/-;hTDP1 cells with camptothecin (screen for TDP1 inhibitors); actives 12% (n = 420,000); Potency, µM (series often up to 46.2 µM), for inactives: at the highest dose activity change, negative = growth inhibition, hits mostly inhibitors; AID 686979; chicken DT40 Tdp1-/-;hTDP1 cells + 20 nM CPT, ATP luminescence, 48 h; also: potency is read from the fitted curve at half-maximal effect; nearly all actives have a fitted effect of over 55% in size
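Chicken DT40 Tdp1-/- cells complemented with human TDP1, 400 cells/well, exposed to compounds plus 20 nM camptothecin for at least 48 h at 37 C; viability read as ATP content by CellTiter-Glo luminescence.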
CtBP-E1A blk: CtBP/E1A binding inhibition. activity change, % (no concentration beside the values). actives 0.49% (n = 340,000). AlphaScreen GST-E1A/His-CtBP binding, 1536-well; active compounds read low; in the data active = activity change below about -65%; inconclusive = mostly about -30% to -63%
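AlphaScreen with 125 nM GST-E1A and 125 nM His-CtBP (5X stocks) in Tris pH 8.0, 300 mM NaCl, BSA, Tween 20, TCEP. Compounds preincubated 2 h at 37 deg C, then glutathione donor/nickel acceptor beads added for 1 h at 37 deg C in dark.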
DT40 TDP1 no CPT: qHTS for Inhibitors of human tyrosyl-DNA phosphodiesterase 1 (TDP1): qHTS in cells in absence of CPT; Potency, µM (highest dose often 46.2 µM), without a hit: at the top dose activity change, negative = growth inhibition, hits mostly inhibitors; AID 686978, 2013; DT40 Tdp1-/- hTDP1 cells, no CPT, ATP luminescence, 48 h; actives 15% (n = 420,000); also: potency is read from the fitted curve at half-maximal effect; nearly all actives have a fitted effect of over 55% in size
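No-CPT arm: Tdp1-/-;hTDP1 DT40 cells (400/well) plus compounds, incubated ≥48 hr at 37 °C. Readout CellTiter-Glo luminescence.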
TDP1 block: inhibitors of human tyrosyl-DNA phosphodiesterase TDP1; Q9NUW8; recombinant TDP1, AlphaScreen DNA substrate cleavage; Potency, µM (titrated, usually from 130 µM), for the others: at the top dose activity change, negative = inhibition, usual class: inhibitors; actives 0.28% (n = 350,000); also: potency is read from the fitted curve at half-maximal effect; nearly all actives have a fitted effect of over 40% in size
Target sequence (Q9NUW8 whole entry, looked up): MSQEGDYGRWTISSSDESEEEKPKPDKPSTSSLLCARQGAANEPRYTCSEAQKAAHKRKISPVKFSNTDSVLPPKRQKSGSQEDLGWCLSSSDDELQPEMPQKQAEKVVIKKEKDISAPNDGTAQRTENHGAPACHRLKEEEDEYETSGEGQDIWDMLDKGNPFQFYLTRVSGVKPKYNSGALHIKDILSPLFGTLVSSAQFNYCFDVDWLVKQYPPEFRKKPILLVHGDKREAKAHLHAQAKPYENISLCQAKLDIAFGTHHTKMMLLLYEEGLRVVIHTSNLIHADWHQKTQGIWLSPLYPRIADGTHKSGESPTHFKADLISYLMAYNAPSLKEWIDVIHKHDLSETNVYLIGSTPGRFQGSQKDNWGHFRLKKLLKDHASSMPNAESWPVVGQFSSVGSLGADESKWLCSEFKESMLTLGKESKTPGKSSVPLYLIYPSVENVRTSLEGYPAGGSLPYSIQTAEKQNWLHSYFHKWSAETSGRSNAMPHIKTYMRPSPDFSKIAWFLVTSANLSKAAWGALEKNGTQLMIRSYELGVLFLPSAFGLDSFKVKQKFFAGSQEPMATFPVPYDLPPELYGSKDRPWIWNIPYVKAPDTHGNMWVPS
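Compounds were preincubated with Tdp1 (1 nM final) for 15 min at room temperature before substrate (15 nM final) started a 5 min reaction; beads (10 ug/ml final) were then added for 10 min before AlphaScreen detection.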
Starred values were filed as active, the others as inactive; i = inactive; ? = inconclusive; nt = no result given; [ ] = remark or other dose. Sampled rows, rich in hits. Any-hit rate of the full collection: about 18%. Unless noted, calls follow the shape of the dose curve; as a rule, active = well fitted curve in the direction sought with a large enough effect; inconclusive = small, poorly fitted or top-dose-only effect, or another doubt; inactive = no such curve, though single readings can be large; an effect the other way counts as inactive or inconclusive. % is scaled to controls: 0 for no effect and ±100 for the full control effect.

SMILES	Six1-Eya2 inh	IL-1B inflam inh	DT40 TDP1 CPT	CtBP-E1A blk	DT40 TDP1 no CPT	TDP1 block
Cc1cccc(N2CCN(c3cc(C)nc4nnnn34)CC2C)c1 (stereo not given)	2	5	2%	-1	-4%	-1%
Cc1c(-c2ccccc2)nc2ccccc2c1C(=O)NCc1cccs1	-6	-6	?	8	16µM*	2%
CC(=O)N1CCCc2cc(S(=O)(=O)N(C)CC(=O)Nc3ccccc3)ccc21	-7	30	?	6	?	nt
NS(=O)(=O)c1ccc(N2N=C(c3ccccc3)CC2c2cccc(Br)c2)cc1 (stereo not given)	29	-57*	-20%	-5	-29%	-4%[56.1 µM]
O=C(NC(=S)N1CCOCC1)c1ccccc1Cl	2	-2	-10%	4	18%	0%
CCc1ccc(-c2nc(CN3CCC(C(=O)NCCc4ccc(OC)c(OC)c4)CC3)c(C)o2)cc1	-2	-54*	16µM*	-1	?	4%
O=C(NCc1ccc(F)cc1)c1ccc(Nc2nc3ccccc3n3nnnc23)cc1	nt	nt	21µM*	nt	15µM*	5%
CCn1c(=NC(=O)CSC(C)=O)sc2ccccc21	4	-16	21µM*	15	?	5%
Cc1ccc(OCC(=O)Nc2sc3c(c2C#N)CC(C)(C)NC3(C)C)cc1	-8	-11	?	5	?	1%
O=C(NC(CC(=O)N1CCN(c2ccc([N+](=O)[O-])cc2)CC1)c1ccccc1)c1ccccc1Cl (stereo not given)	-2	-16	?	nt	16µM*	5%
Cc1cccc(OCC(=O)Nc2c(C(=O)N3CCN(c4ccccc4)CC3)oc3ccccc23)c1	nt	nt	?	nt	23µM*	9%
O=C(O)CSCC(=O)N1CCN(S(=O)(=O)c2ccccc2)CC1	5	0	17%	22	-2%	10%
CC(=O)Nc1ccc(NC(=O)CSc2ncc(C(=O)Nc3ccc(Cl)cc3)c(=O)n2C)cc1	-4	4	?	5	?	-13%
C=CCN(Cc1ccc(Br)s1)C(=O)c1ccc(OCc2c(C)noc2C)cc1	1	-11	?	1	16µM*	nt
O=C(OCc1nnc(-c2ccc(Br)cc2)o1)c1ccco1	0	12	1%	5	0%	1%
O=C(NC(Cc1c[nH]c2ccccc12)C(=O)N/N=C/c1ccc(Cl)cc1)c1cccs1 (stereo not given)	-9	-66*	12µM*	nt	?	0%
Fc1ccccc1-c1n[nH]c(=S)n1CC1CCCO1 (stereo not given)	-3	4	3%	-6	-3%	-4%
COc1ccc(-c2coc3c(C(=O)NCC4CCOCC4)cccc23)c(C)c1	-13	-22	10µM*	-8	10µM*	nt
Cc1ccc(S(=O)(=O)NCC(c2ccco2)N2CCc3ccccc32)cc1 (stereo not given)	-27	?	?	-15	?	-5%
Cc1ccn2c(NC3CCCCC3)c(-c3ccc(SC4CCCCC4)cc3)nc2c1	13	42	?	-1	23µM*	nt
COc1cc(-c2nnc(SCC(=O)N(Cc3ccccc3)C(C)(C)C)o2)cc(OC)c1OC	-15	-56*	13µM*	-10	15µM*	1%
CCN(CC)C(=S)SCC(=O)c1ccc(F)cc1	26	9	2.9µM*	22	4.1µM*	0%
Cc1ccc(C(=O)NCC(=O)N2CCN(c3ccccc3O)CC2)s1	-3	-17	-3%	-9	2.9µM*	nt
COc1cccc(CCNc2ncnc3sc(C(=O)N4CCN(C)CC4)c(C)c23)c1	nt	nt	-6%[9.04 µM]	nt	-40%	nt
CC(C)CN1C(=O)c2ccc(NC(=O)c3cccs3)cc2C1=O	0	-52*	?	-1	18µM*	6%
SMILES	Six1-Eya2 inh	IL-1B inflam inh	DT40 TDP1 CPT	CtBP-E1A blk	DT40 TDP1 no CPT	TDP1 block
O=C(CS)Nc1ccc2ccccc2c1	-13	-95*	2.9µM*	2	4.1µM*	0%
Cc1ccc(C(=O)/C=C/c2cn(CN3CCN(C)CC3)c3ccccc23)cc1	0	-55*	-22%	2	?	6%
COc1ccc(N2CCN(C(=O)C3CCN(S(=O)(=O)c4cccs4)CC3)CC2)cc1	-9	5	?	-2	23µM*	5%
Cc1nnc(SCc2cc(=O)n3cccc(C)c3n2)s1	nt	nt	?	nt	1%	8%
COc1ccc(NC(=S)NC(C)C(c2ccccc2)N2CCOCC2)cc1 (stereo not given)	-11	0	?	-14	-28%	-1%
Cc1c(Br)c(C(F)(F)F)nn1CC(=O)NCC1CCCO1 (stereo not given)	2	0	-9%	-1	-6%	5%
COc1ccc(C(=O)c2cnc3ccc(C)cc3c2S(=O)(=O)c2ccccc2)cc1	nt	nt	16µM*	nt	18µM*	5%
COc1cccc(NC(=O)OCCN2CCN(Cc3ccccc3)CCC2=O)c1	2	20	-21%	1	-6%	3%
Cc1cccc(OCc2nc(C#N)c(N3CCCC3)o2)c1	-17	-55*	7%	?	-26%	6%
N#Cc1ccccc1S(=O)(=O)N1CCN(C(=O)C2CCCCC2)CC1	12	-3	-5%	nt	-5%	1%
Cc1cccc(NC(=O)CCC2CCN(C(=O)C3CC=CCC3)CC2)c1 (stereo not given)	2	i	12µM*	-4	12µM*	2%
CC1=CC(C)(C)N2C(=O)C3(C(C#N)=C(N)Oc4cc(O)ccc43)c3c(C)c(C)cc1c32 (stereo not given)	-12	-73*	?	-10	?	7%
Oc1ccc(CNCc2ccccc2F)c2cccnc12	nt	nt	nt	nt	nt	1%
Cc1ccc(CSc2nnc([C@@H]3CCCN3)o2)cc1	1	-1	-10%	6	4%	4%
CSc1ccc(/C=N/NC(=O)c2ccc(O)cc2)cc1	-15	-5	26µM*	0	?	1%
Cc1cc(C(=O)Nc2cccc(-c3nc(CNC(=O)c4cnccn4)c(C)o3)c2)c(C)o1	nt	nt	4%[9.04 µM]	nt	?	nt
Cc1cc2nc(C3CCN(C(=S)NCC(C)C)CC3)[nH]c2cc1C	-7	-5	?	0	-5%	2%
O=[N+]([O-])c1cccc(C2NCC(c3ccccc3Cl)c3c2[nH]c2ccccc32)c1 (stereo not given)	-27	-63*	?	-20	?	7%
Cc1cc(C)n2nc(N)c(N=Nc3ccccc3)c2n1	-24	-12	?	-8	nt	4%
